# Results published in article PMC7862700, “An all-to-all approach to the identification of sequence-specific readers for epigenetic DNA modifications on cytosine”.
# Experiments:
# Assay in all cases: DAPPL (digital affinity profiling via proximity ligation, sequencing); 10 mM Tris-HCl pH 7.5, 50 mM NaCl, 1 mM DTT, 4% glycerol, room temperature, 30 min; GST-TFs on glutathione beads, 16-mer random dsDNA library, 0.1% formaldehyde crosslink after washing; high values mean tight binding
# FEV = biological target: T1, FEV (Homo sapiens, UniProt Q99581 1-238); details: protein: recombinant; tags: N-terminal GST; dsDNA, one strand shown
# T1 sequence: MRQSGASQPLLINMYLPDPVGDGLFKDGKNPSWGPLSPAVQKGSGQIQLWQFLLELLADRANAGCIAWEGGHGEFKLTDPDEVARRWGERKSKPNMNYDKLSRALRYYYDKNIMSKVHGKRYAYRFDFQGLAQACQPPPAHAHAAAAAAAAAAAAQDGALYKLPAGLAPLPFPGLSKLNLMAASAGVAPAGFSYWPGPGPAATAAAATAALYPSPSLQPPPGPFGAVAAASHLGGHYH
# In short: (§1)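 Beads coated with glutathione captured GST-fused human transcription factors that had been expressed in yeast, and the factors were then given DNA barcodes and pooled with a tag-only sample. The pools were incubated with 200 nmole of a random double-stranded 16-mer DNA library in Tris/NaCl/DTT/glycerol buffer for 30 min at room temperature, washed, crosslinked with 0.1% formaldehyde and proximity-ligated with BsaI/T4 ligase at 37 °C for 1 h. PCR amplification and Illumina NextSeq500 sequencing came last. Binding signal is each hexamer's read frequency for a factor divided by its frequency for the tag-only sample.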
# ETV5 = ETV5 (Homo sapiens, UniProt P41161 1-510); details: protein: recombinant; tags: N-terminal GST; dsDNA, one strand shown
# In short: as §1
# HSF1 = HSF1 (Homo sapiens, UniProt Q00613 1-529); details: protein: recombinant; tags: N-terminal GST; chain copies: 3; dsDNA, one strand shown
# In short: as §1
# SPIC = biological target: T2, SPIC (Homo sapiens, UniProt Q8N5J4 1-248); details: protein: recombinant; tags: N-terminal GST; dsDNA, one strand shown
# T2 sequence: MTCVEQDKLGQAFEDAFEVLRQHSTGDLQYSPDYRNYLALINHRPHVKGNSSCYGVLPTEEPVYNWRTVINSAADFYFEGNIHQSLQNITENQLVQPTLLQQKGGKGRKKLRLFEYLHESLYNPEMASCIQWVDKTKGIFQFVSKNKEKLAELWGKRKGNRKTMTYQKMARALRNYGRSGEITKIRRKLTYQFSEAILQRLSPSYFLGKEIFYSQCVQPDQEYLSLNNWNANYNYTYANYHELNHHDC
# In short: as §1
# ELF4 = ELF4 (Homo sapiens, UniProt Q99607 1-663); details: protein: recombinant; tags: N-terminal GST; dsDNA, one strand shown
# In short: as §1
# ELK4 = biological target: T3, ELK4 (Homo sapiens, UniProt P28324-2 1-405); details: protein: recombinant; tags: N-terminal GST; dsDNA, one strand shown
# T3 sequence: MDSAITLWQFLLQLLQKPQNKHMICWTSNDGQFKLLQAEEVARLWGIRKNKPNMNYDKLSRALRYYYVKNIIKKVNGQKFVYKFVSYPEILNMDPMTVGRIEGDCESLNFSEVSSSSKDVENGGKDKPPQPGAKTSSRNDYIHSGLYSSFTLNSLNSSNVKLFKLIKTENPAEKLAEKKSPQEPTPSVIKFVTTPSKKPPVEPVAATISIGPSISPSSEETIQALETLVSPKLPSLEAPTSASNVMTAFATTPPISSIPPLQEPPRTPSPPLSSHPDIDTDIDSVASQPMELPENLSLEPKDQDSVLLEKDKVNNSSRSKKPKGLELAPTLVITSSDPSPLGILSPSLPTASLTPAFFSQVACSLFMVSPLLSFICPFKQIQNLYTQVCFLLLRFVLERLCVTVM
# In short: as §1
# ETV2 = biological target: T4, ETV2 (Homo sapiens, UniProt O00321 1-342); details: protein: recombinant; tags: N-terminal GST; dsDNA, one strand shown
# T4 sequence: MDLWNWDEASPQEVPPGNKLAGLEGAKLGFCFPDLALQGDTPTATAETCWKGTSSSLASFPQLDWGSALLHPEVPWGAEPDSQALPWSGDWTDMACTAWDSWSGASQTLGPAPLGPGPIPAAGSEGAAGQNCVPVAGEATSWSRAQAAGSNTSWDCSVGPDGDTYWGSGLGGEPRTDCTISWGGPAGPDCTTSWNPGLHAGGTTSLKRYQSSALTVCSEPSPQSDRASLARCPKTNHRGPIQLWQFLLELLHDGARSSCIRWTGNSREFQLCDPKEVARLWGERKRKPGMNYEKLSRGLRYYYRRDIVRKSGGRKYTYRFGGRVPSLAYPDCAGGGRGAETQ
# In short: as §1
# ELF3 = biological target: T5, ELF3 (Homo sapiens, UniProt P78545 1-371); details: protein: recombinant; tags: N-terminal GST; dsDNA, one strand shown
# T5 sequence: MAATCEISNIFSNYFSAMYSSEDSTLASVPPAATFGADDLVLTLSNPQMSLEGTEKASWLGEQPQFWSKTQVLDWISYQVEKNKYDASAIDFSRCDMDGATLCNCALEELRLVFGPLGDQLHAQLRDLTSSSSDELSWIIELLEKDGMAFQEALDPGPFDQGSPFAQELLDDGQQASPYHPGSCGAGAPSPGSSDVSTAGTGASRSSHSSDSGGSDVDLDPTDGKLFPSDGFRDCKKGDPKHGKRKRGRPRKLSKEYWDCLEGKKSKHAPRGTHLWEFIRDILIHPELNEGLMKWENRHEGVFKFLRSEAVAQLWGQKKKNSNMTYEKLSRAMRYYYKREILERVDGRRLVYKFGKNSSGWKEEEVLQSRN
# In short: as §1
# CRX = CRX (Homo sapiens, UniProt O43186 1-299); details: protein: recombinant; tags: N-terminal GST; dsDNA, one strand shown
# In short: as §1
# ETV1 = ETV1 (Homo sapiens, UniProt P50549 1-477); details: protein: recombinant; tags: N-terminal GST; dsDNA, one strand shown
# In short: as §1
# ERF = biological target: T6, ERF (Homo sapiens, UniProt P50548 1-548); details: protein: recombinant; tags: N-terminal GST; dsDNA, one strand shown
# T6 sequence: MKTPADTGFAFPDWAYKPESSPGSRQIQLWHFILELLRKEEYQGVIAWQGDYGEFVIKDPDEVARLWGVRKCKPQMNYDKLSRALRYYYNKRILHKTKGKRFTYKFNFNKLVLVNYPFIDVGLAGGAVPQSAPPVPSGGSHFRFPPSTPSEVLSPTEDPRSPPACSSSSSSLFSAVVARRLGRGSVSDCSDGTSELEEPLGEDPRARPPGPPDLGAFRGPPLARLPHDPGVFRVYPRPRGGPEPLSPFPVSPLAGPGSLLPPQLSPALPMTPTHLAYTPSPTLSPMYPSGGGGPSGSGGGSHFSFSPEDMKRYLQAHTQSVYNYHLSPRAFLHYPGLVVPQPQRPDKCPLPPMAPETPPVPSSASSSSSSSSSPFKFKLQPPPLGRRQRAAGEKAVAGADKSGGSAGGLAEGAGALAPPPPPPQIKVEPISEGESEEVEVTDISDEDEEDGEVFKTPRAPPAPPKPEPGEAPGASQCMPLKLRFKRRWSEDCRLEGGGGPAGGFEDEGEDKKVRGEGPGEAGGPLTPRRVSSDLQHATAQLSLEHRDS
# In short: as §1
# ETV3L = biological target: T7, ETV3L (Homo sapiens, UniProt Q6ZN32 1-361); details: protein: recombinant; tags: N-terminal GST; dsDNA, one strand shown
# T7 sequence: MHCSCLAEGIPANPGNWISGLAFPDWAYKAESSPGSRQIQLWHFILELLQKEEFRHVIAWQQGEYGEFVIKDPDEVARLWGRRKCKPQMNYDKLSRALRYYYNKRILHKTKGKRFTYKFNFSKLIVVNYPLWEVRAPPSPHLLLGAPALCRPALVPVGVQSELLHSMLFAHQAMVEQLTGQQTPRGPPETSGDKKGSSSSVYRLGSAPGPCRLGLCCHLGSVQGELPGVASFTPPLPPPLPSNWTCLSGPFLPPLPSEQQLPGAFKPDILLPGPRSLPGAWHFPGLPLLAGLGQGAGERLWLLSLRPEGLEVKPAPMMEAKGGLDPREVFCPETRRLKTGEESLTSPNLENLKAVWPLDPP
# In short: as §1
# ETS2 = biological target: T8, ETS2 (Homo sapiens, UniProt P15036 1-469); details: protein: recombinant; tags: N-terminal GST; dsDNA, one strand shown
# T8 sequence: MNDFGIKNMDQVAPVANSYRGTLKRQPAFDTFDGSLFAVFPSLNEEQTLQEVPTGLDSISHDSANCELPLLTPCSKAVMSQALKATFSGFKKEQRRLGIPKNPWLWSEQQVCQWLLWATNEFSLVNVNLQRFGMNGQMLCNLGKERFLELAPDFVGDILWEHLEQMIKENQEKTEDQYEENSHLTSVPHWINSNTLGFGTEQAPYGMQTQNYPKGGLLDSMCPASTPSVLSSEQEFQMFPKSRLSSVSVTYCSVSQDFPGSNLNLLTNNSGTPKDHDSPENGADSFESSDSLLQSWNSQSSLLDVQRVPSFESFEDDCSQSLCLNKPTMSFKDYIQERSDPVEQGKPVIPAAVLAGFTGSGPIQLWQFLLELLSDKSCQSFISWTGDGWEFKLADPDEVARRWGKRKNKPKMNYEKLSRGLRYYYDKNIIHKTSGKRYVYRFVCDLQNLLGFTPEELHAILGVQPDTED
# In short: as §1
# SPDEF = biological target: T9, SPDEF (Homo sapiens, UniProt O95238 1-335); details: protein: recombinant; tags: N-terminal GST; dsDNA, one strand shown
# T9 sequence: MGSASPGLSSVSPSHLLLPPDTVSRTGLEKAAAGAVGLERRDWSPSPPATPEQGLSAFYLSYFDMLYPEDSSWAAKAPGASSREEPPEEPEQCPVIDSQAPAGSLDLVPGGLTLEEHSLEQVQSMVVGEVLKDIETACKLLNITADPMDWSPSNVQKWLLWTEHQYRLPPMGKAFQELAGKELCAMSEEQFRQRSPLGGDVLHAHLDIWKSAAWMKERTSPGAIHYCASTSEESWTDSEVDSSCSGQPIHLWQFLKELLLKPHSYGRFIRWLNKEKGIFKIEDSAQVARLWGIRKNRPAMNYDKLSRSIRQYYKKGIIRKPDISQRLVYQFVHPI
# In short: as §1
# ETV7 = biological target: T10, ETV7 (Homo sapiens, UniProt Q9Y603 1-341); details: protein: recombinant; tags: N-terminal GST; dsDNA, one strand shown
# T10 sequence: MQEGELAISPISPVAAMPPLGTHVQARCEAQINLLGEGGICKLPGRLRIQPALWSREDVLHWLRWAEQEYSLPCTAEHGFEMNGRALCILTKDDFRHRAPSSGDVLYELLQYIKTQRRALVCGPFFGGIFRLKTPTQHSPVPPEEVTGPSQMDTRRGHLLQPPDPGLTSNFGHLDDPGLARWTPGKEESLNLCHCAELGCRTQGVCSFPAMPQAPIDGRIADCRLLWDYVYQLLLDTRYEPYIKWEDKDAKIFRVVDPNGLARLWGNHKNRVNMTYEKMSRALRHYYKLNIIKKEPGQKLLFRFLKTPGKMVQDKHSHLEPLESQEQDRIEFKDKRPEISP
# In short: as §1
# ELF5 = biological target: T11, ELF5 (Homo sapiens, UniProt Q9UKW6-2 1-255); details: protein: recombinant; tags: N-terminal GST; dsDNA, one strand shown
# T11 sequence: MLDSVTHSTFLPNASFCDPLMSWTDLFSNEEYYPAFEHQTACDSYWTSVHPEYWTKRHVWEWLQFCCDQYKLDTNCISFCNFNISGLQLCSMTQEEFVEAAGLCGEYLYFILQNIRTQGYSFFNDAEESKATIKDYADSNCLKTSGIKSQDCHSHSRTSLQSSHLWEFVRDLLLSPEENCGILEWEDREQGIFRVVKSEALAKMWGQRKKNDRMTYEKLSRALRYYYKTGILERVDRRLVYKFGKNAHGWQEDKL
# In short: as §1
# ETV3 = biological target: T12, ETV3 (Homo sapiens, UniProt P41162-2 1-143); details: protein: recombinant; tags: N-terminal GST; dsDNA, one strand shown
# T12 sequence: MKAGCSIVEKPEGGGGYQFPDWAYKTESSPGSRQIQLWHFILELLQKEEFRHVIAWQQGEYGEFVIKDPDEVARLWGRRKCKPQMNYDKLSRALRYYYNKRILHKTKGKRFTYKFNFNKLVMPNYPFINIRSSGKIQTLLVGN
# In short: as §1
# ETV6 = ETV6 (Homo sapiens, UniProt P41212 1-452); details: protein: recombinant; tags: N-terminal GST; dsDNA, one strand shown
# In short: as §1
# HSF1, sequence (Q00613 whole entry): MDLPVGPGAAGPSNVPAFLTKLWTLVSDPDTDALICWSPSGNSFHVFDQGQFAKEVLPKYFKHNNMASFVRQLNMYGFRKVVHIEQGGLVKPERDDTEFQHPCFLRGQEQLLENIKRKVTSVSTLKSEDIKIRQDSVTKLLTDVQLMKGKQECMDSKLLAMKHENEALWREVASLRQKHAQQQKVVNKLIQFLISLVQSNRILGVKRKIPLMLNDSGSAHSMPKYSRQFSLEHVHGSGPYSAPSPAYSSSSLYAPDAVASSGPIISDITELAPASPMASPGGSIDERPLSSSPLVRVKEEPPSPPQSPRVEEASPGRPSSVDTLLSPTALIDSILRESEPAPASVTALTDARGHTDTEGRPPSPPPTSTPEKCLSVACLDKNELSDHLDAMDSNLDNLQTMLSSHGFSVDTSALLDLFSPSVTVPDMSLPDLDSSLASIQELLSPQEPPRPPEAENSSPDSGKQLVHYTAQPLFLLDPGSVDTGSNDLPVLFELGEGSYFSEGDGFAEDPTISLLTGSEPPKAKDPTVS
# ETV1, sequence (P50549 whole entry): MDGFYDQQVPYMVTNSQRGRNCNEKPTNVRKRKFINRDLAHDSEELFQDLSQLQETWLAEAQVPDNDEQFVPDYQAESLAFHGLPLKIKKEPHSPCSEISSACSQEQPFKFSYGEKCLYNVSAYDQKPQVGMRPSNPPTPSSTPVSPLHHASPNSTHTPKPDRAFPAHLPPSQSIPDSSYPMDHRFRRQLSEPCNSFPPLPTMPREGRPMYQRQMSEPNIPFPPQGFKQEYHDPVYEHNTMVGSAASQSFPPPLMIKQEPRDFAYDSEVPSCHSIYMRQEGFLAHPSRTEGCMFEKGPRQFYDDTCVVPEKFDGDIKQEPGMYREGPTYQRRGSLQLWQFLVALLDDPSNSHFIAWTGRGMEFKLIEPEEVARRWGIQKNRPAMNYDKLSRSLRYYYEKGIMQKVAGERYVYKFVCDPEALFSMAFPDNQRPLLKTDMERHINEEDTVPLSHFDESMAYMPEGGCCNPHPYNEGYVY
# CRX, sequence (O43186 whole entry): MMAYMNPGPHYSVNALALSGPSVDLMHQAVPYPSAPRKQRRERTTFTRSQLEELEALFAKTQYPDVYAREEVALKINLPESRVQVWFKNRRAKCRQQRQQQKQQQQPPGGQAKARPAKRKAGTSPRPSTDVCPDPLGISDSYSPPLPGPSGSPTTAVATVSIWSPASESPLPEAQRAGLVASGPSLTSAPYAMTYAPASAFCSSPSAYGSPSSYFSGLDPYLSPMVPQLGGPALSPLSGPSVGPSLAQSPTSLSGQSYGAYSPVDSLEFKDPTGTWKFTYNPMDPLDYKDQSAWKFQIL
# ETV6, sequence (P41212 whole entry): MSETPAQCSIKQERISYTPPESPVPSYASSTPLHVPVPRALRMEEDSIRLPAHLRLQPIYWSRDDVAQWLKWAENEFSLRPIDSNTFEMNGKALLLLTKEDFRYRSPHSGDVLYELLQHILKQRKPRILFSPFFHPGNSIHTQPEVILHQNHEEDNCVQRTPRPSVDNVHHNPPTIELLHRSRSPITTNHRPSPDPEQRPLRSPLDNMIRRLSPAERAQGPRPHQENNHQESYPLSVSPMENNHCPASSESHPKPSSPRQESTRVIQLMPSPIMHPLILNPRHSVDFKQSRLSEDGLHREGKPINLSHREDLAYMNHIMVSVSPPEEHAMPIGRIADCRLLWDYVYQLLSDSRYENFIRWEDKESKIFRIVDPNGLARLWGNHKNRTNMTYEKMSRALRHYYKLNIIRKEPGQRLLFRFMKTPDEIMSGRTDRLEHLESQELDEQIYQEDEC
# ELF4, sequence (Q99607 whole entry): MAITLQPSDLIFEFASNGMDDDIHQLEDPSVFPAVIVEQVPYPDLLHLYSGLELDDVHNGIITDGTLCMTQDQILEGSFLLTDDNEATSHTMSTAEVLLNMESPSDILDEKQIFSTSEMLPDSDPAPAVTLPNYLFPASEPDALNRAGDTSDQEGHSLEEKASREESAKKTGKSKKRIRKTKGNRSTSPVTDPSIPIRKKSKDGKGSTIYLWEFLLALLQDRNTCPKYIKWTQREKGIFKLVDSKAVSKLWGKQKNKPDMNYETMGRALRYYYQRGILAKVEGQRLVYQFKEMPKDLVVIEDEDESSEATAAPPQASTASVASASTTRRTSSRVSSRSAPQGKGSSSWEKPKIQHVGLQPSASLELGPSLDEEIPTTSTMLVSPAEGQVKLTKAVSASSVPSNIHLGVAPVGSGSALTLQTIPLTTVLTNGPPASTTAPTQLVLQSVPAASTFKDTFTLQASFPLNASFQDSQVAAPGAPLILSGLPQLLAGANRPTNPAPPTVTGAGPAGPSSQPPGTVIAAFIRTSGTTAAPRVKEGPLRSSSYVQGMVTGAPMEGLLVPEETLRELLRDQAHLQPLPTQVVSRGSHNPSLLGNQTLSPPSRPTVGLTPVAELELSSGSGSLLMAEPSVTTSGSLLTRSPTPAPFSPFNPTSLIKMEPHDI
# ETV5, sequence (P41161 whole entry): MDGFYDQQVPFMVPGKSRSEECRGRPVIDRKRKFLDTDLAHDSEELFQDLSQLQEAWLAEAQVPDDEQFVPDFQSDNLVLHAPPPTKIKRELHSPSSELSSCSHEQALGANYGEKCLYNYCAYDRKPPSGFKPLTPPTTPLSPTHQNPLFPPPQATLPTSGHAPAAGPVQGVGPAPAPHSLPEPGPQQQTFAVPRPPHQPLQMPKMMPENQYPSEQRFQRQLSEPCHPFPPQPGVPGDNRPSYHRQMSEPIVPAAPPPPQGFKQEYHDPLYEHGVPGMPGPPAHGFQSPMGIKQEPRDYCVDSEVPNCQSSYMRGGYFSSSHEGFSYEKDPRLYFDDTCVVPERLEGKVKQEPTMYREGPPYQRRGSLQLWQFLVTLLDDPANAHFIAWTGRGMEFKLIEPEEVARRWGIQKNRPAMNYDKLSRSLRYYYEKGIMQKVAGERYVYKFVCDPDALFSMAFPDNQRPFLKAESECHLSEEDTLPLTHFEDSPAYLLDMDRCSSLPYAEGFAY
sequence,measurement,setting,value
CACTTC,binding signal,FEV,"5.06 fold enrichment (6-mer frequency, TF over GST control)"
same,binding signal,ETV5,"3.62 fold enrichment (6-mer frequency, TF over GST control)"
same,binding signal,HSF1,"1.3 fold enrichment (6-mer frequency, TF over GST control)"
same,binding signal,SPIC,"3.53 fold enrichment (6-mer frequency, TF over GST control)"
same,binding signal,ELF4,"3.48 fold enrichment (6-mer frequency, TF over GST control)"
same,binding signal,ELK4,"3.01 fold enrichment (6-mer frequency, TF over GST control)"
same,binding signal,ETV2,"3.4 fold enrichment (6-mer frequency, TF over GST control)"
same,binding signal,ELF3,"3.05 fold enrichment (6-mer frequency, TF over GST control)"
same,binding signal,CRX,"1.07 fold enrichment (6-mer frequency, TF over GST control)"
same,binding signal,ETV1,"3.73 fold enrichment (6-mer frequency, TF over GST control)"
same,binding signal,ERF,"3.07 fold enrichment (6-mer frequency, TF over GST control)"
same,binding signal,ETV3L,"3.63 fold enrichment (6-mer frequency, TF over GST control)"
same,binding signal,ETS2,"3.66 fold enrichment (6-mer frequency, TF over GST control)"
same,binding signal,SPDEF,"3.55 fold enrichment (6-mer frequency, TF over GST control)"
same,binding signal,ETV7,"3.64 fold enrichment (6-mer frequency, TF over GST control)"
same,binding signal,ELF5,"4.43 fold enrichment (6-mer frequency, TF over GST control)"
same,binding signal,ETV3,"3.65 fold enrichment (6-mer frequency, TF over GST control)"
same,binding signal,ETV6,"4.24 fold enrichment (6-mer frequency, TF over GST control)"
